Test results as given in PubChem BioAssay (NCATS).
“And” between values parts separate entries of the source, which are not always exact repeats. Equal entries are not always repeated. Results filed as inconclusive are left out. Where a call stands in place of a potency, no number is given. The source made the active and inactive calls. Unless noted, the call rests on the fitted dose curve.

How the values were obtained:
[1] = qHTS for Inhibitors of the Functional Ribonucleoprotein Complex (vRNP) of Lassa (LASV) Arenavirus: LASV Primary Screen - GLuc reporter signal (AID 1347082; calls by dose curve; tested in HEK293 reporter line; further: nearly all actives have a fitted effect of over 60% in size; further: potency means the concentration at half of the fitted maximal effect)
[2] = qHTS for Inhibitors of the Functional Ribonucleoprotein Complex (vRNP) of Lassa (LASV) Arenavirus: Viability assay - alamar blue signal for LASV Primary Screen (AID 1347083; calls by dose curve; tested in HEK293 reporter line; further: nearly all actives have a fitted effect of over 80% in size; further: potency means the concentration at half of the fitted maximal effect)
[3] = qHTS for Inhibitors of the Functional Ribonucleoprotein Complex (vRNP) of Lymphocytic Choriomeningitis Arenaviruses (LCMV): Viability assay - alamar blue signal for LCMV Primary Screen (AID 1347085; calls by dose curve; tested in HEK293 reporter line; further: nearly all actives have a fitted effect of over 80% in size; further: potency means the concentration at half of the fitted maximal effect)
[4] = biological target: Nucleoprotein (Lymphocytic choriomeningitis virus (strain Armstrong)) (UniProt P09992); experiment: qHTS for Inhibitors of the Functional Ribonucleoprotein Complex (vRNP) of Lymphocytic Choriomeningitis Arenaviruses (LCMV): LCMV Primary Screen - GLuc reporter signal (AID 1347086); further: nearly all actives have a fitted effect of over 70% in size; further: potency means the concentration at half of the fitted maximal effect
[5] = Primary qHTS for Huh7 cytotoxicity: counterscreen for inhibitors of MERS-S pseudotyped particle cell entry (AID 1479147); settings: outcome: dose series up to 57.1 µM unless noted
[6] = Primary qHTS for inhibitors of MERS-S pseudo-typed particle cell entry (AID 1479149); further: nearly all actives have a fitted effect of over 60% in size; further: potency means the concentration at half of the fitted maximal effect
[7] = Primary qHTS for Vero E6 cytotoxicity: counterscreen for inhibitors of SARS-S pseudo-typed particle cell entry (AID 1479150); settings: outcome: dose series up to 57.1 µM unless noted
[8] = Cytotoxicity counterscreen for inhibitors of SARS-CoV-2 cell entry (AID 1645845); further: nearly all actives have a fitted effect of over 50% in size
In short: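 After a 15 min room-temperature ATPLite 1step step, luminescence reflected ATP remaining in HEK293-ACE2 cells exposed to compound for 1 h plus 48 h at 37 C, with percent activity set by cell and no-cell controls.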

[9] = Primary qHTS to identify inhibitors of SARS-CoV-2 cell entry (AID 1645846); settings: activity change, negative = inhibition: at 57.1 µM (top of the series) unless noted; further: nearly all actives have a fitted effect of over 45% in size
In short: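 Data are normalized to wells receiving SARS-CoV-2-S pseudoparticles and those given bald particles. Entry signal was luciferase luminescence in stable hACE2 Expi293F cells, 48 hr post-infection, after 1 hr compound pretreatment.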

[10] = Validation screen for inhibitors of Lassa infection (AID 463096)
[11] = Confirmatory qHTS to identify inhibitors of SARS-CoV-2 cell entry (AID 1645844); further: potency means the concentration at half of the fitted maximal effect; nearly all actives have a fitted effect of over 45% in size
In short: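 Using stable human ACE2 Expi293F cells, compounds preincubated 1 hr before spike pseudoparticle infection; luciferase signal after 48 hr at 37C, 5% CO2, normalised to spike PP and no-fusion-protein PP wells.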

[12] = VSVG counterscreen qHTS to identify inhibitors of SARS-CoV-2 cell entry (AID 1645847); further: potency means the concentration at half of the fitted maximal effect; nearly all actives have a fitted effect of over 65% in size
In short: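 Counterscreen using VSV-G (not spike) pseudotyped MLV particles on ACE2-expressing Expi293F cells after 1 h compound preincubation; infection ran 48 h at 37 °C. Data normalized to VSV-G PP and bald-PP wells.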

[13] = Stat Signaling Pathway (AID 446; active means well fitted curve in either direction with a large enough effect, not every such curve was filed as active;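 further: ME-180 cervical cancer cells given 40 pM IL-6 alongside compound; SIE-controlled beta-lactamase reporter measured as 460/530 nm FRET emission ratio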)
In short: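 Emission at 460 and 530 nm (excitation 405 nm) reports SIE-controlled beta-lactamase in ME-180 cells. Cells received compound with 40 pM IL-6 for 5 hrs at 37 C; data scaled between 300 pM IL-6 and 125 nM JAK-inhibitor controls.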

[14] = biological target: Glucocorticoid receptor (Homo sapiens) (UniProt P04150); experiment: GR-GFP Redistribution (AID 450;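 active means compounds whose dose series gives a full or clear partial fitted curve of increased nuclear translocation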; further: potency means the concentration at half of the fitted maximal effect); settings: U2OS GR-GFP nuclear translocation, laser cytometry, 2 h
[15] = biological target: Cytochrome P450 3A4 (Homo sapiens) (UniProt P08684); experiment: qHTS Assay for Activators of Cytochrome P450 3A4 (AID 885; active means well fitted curve in the direction sought with a large enough effect; an effect the other way counts as inactive or inconclusive; further: nearly all actives have a fitted effect of over 65% in size)
In short: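 Activators are scored by enhanced luminescence from CYP3A4 conversion of luciferin-PPXE (25uM, equal to KM) to luciferin, after 60 min at RT with an NADPH-regenerating system.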

[16] = Confirmation and Secondary Assay for Modulators of Hemoglobin Beta Chain Splicing at IVS2 654 locus (AID 910; active means well fitted curve in the direction sought with a large enough effect; an effect the other way counts as inactive or inconclusive;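 further: per-well total GFP intensity by laser scanning cytometry after 2-day treatment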)
In short: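 HeLa cells stably carrying EGFP interrupted by mutant beta-globin IVS2-654 intron (CMV-driven) were treated with compound for 2 days at 37C; corrected splicing was scored as total peak GFP intensity per well (488 nm excitation, 500-520 nm emission).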

[17] = Confirmation and Secondary Assay for Modulators of Hemoglobin Beta Chain Splicing at IVS2 705 locus (AID 930; active means well fitted curve in the direction sought with a large enough effect; an effect the other way counts as inactive or inconclusive;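 further: HeLa cells stably expressing the EGFP-705 splicing reporter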)
In short: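 Restored EGFP fluorescence after 2-day compound exposure reports splicing correction in IVS2-705 EGFP reporter HeLa cells; positive control was 500 nM splice-blocking PNA oligo. Signal measured as well total peak GFP intensity (488 nm excitation).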

[18] = qHTS Assay for Lipid Storage Modulators (AID 1519); settings: Drosophila S3 cells, BODIPY lipid droplet/cell ratio, laser cytometry, cells loaded with oleic acid
In short: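 Cells seeded at 5,000 per well were treated with compounds over a concentration series and loaded with oleic acid (400 uM, as added). Lipid droplet fluorescence (488 nm excitation, 500-530 nm channel) was read by laser-scanning cytometry and normalized to 20 uM Triacsin C.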

[19] = biological target: Rap guanine nucleotide exchange factor 3 (Homo sapiens) (UniProt O95398); experiment: Confirmatory qHTS for agonist of cAMP-regulated guanine nucleotide exchange factor 3 (EPAC1) (AID 1645881; active means well fitted curve in the direction sought with a large enough effect; an effect the other way counts as inactive or inconclusive;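 further: EPAC1 catalysed release of BODIPY-GDP from Rap1B seen as fluorescence loss; nearly all actives have a fitted effect of over 75% in size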)
[20] = biological target: Rap guanine nucleotide exchange factor 4 (Homo sapiens) (UniProt Q8WZA2); experiment: Confirmatory qHTS for agonist of cAMP-regulated guanine nucleotide exchange factor 4 (EPAC2) (AID 1645884; active means well fitted curve in the direction sought with a large enough effect; an effect the other way counts as inactive or inconclusive;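 further: nucleotide exchange releases bodipy-GDP from Rap1 and this lowers its fluorescence; nearly all actives have a fitted effect of over 65% in size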)
[21] = biological target: Rap guanine nucleotide exchange factor 4 (Homo sapiens) (UniProt Q8WZA2); experiment: Confirmatory qHTS for antagonist of cAMP-regulated guanine nucleotide exchange factor 4 (EPAC2) (AID 1645885; active means well fitted curve in the direction sought with a large enough effect; an effect the other way counts as inactive or inconclusive; further: potency means the concentration at half of the fitted maximal effect; nearly all actives have a fitted effect of over 25% in size)
[22] = biological target: Rap guanine nucleotide exchange factor 3 (Homo sapiens) (UniProt O95398); experiment: Counterscreen qHTS for antagonist of cAMP-regulated guanine nucleotide exchange factor 3 (EPAC1) (AID 1645888; active means well fitted curve in the direction sought with a large enough effect; an effect the other way counts as inactive or inconclusive;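 further: fluorescence loss as bound BODIPY-GDP is released from Rap1B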)
In short: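 Measured: fluorescence of BODIPY-GDP bound to Rap1B, which falls as exchange proceeds. Conditions include 50 uM competing GDP, 5 and 30 min reads, and a later cAMP challenge for antagonist detection.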

[23] = Counterscreen qHTS for small molecule stabilizers of the endoplasmic reticulum resident proteome: GLuc-NoTag assay (AID 1508627; active means well fitted curve in the direction sought with a large enough effect; an effect the other way counts as inactive or inconclusive)
In short: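 Secreted GLuc lacking the SERCaMP modification is measured in SH-SY5Y cells exposed to compound for 19 h and then to thapsigargin (100 nM, 4 h) to deplete ER calcium; hits retested at 11 concentrations, up to 76.6 uM.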

[24] = Cell Viability qHTS for small molecule stabilizers of the endoplasmic reticulum resident proteome (AID 1508629; active means well fitted curve in the direction sought with a large enough effect; an effect the other way counts as inactive or inconclusive;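 further: human SH-SY5Y neuroblastoma cells carrying the GLuc-SERCaMP reporter; compound exposure about 46 h in total before the viability read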); settings: cell viability counter-screen, 100 nM thapsigargin for final 4 h
[25] = Primary qHTS for small molecule stabilizers of the endoplasmic reticulum resident proteome: Secreted ER Calcium Modulated Protein (SERCaMP) assay (AID 1508630; active means well fitted curve in the direction sought with a large enough effect; an effect the other way counts as inactive or inconclusive)
In short: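 The SH-SY5Y reporter protocol was run at 3 concentrations up to 38.3 uM (primary) or 11 concentrations (follow-up): 16 h compound, 100 nM thapsigargin for 4 h, then extracellular luciferase luminescence.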

[26] = Confirmatory qHTS for activators (rescue) of SARS-CoV-2 Cytopathic Effect (CPE) (AID 1508606); further: potency means the concentration at half of the fitted maximal effect; nearly all actives have a fitted effect of over 70% in size

Sequence of Rap guanine nucleotide exchange factor 4 (Homo sapiens) (Q8WZA2 whole entry, looked up): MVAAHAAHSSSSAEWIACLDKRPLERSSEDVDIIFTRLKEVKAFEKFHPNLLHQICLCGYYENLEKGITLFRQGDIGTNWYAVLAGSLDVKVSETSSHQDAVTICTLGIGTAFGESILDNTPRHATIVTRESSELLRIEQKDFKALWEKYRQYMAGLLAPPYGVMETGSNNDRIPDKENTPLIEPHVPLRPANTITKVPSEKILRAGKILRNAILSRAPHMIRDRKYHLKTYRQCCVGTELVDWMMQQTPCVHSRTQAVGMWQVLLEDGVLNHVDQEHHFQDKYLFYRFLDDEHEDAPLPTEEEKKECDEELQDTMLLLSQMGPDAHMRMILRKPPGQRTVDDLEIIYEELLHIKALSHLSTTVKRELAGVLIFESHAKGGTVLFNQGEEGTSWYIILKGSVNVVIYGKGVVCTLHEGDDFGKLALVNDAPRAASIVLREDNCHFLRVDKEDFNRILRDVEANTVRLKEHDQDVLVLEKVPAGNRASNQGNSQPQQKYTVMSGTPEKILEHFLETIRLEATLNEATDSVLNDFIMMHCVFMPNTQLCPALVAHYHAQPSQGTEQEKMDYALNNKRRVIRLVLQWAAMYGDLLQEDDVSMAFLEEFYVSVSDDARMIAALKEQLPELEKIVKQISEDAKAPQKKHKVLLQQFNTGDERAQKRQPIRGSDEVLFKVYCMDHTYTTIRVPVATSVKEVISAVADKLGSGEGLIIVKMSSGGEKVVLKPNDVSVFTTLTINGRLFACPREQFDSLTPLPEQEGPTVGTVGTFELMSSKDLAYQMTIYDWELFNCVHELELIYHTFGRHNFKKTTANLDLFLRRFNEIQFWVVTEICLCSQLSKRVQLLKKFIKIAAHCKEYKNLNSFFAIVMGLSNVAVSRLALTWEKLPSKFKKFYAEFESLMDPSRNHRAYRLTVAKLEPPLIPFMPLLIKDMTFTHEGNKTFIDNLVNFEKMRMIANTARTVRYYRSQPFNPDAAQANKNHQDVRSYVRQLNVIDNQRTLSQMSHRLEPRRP
Sequence of Rap guanine nucleotide exchange factor 3 (Homo sapiens) (O95398 whole entry, looked up): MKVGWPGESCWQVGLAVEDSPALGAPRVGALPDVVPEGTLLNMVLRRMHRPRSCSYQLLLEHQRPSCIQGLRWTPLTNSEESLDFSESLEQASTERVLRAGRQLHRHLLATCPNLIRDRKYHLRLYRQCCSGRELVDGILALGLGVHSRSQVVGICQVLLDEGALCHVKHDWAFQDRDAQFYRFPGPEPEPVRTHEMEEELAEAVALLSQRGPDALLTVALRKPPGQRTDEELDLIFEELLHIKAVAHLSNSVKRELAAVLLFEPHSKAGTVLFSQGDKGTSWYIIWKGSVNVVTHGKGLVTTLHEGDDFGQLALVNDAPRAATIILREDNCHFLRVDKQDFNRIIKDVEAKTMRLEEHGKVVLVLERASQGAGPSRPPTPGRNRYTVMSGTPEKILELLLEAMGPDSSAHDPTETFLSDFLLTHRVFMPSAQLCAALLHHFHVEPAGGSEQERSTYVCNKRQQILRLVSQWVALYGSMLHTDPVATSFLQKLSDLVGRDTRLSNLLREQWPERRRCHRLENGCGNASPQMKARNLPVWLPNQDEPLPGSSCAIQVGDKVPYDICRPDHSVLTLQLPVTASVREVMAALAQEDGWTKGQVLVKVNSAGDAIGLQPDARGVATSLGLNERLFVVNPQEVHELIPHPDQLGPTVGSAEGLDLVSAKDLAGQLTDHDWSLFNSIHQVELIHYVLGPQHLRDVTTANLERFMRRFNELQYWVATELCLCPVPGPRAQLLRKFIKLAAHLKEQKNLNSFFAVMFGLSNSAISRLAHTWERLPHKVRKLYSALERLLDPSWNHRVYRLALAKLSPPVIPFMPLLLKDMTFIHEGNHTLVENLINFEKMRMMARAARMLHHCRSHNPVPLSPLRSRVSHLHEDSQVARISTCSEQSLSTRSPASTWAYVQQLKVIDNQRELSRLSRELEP
Sequence of Nucleoprotein (Lymphocytic choriomeningitis virus (strain Armstrong)) (P09992 whole entry, looked up): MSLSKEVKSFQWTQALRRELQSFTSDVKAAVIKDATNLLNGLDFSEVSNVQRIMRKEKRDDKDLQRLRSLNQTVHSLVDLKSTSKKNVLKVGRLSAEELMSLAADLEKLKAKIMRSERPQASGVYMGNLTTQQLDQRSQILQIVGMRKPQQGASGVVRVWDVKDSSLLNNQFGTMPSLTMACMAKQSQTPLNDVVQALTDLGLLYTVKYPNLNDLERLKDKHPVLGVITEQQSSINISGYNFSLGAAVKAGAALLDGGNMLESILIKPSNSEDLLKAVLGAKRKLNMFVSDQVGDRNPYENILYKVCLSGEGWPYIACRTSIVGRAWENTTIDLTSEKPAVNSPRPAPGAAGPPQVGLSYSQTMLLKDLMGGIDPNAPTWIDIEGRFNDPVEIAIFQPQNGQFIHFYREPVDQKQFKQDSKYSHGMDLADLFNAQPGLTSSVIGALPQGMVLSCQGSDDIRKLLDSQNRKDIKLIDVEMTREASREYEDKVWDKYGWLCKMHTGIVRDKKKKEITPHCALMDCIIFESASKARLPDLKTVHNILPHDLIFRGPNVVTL
Sequence of Glucocorticoid receptor (Homo sapiens) (P04150 whole entry, looked up): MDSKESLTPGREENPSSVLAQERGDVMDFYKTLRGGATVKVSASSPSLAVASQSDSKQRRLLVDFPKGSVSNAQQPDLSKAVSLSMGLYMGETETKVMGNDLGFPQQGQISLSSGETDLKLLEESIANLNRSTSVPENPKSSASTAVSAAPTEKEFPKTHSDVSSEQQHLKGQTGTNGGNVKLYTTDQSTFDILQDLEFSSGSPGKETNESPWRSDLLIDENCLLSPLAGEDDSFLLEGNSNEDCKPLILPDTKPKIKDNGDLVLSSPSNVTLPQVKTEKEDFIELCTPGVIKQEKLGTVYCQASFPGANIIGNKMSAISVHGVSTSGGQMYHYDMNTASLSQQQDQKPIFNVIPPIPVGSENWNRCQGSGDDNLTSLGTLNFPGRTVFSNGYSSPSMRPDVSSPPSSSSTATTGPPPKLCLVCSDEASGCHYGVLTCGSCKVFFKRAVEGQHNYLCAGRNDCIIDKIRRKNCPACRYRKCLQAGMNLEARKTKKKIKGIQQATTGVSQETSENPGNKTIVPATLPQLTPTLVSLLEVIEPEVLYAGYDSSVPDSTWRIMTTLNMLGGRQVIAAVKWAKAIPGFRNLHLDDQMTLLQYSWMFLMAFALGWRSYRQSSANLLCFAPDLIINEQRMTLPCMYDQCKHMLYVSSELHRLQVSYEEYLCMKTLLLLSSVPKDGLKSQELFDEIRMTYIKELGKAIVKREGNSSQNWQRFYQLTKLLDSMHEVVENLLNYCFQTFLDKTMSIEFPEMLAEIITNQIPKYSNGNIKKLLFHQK
Sequence of Cytochrome P450 3A4 (Homo sapiens) (P08684 whole entry, looked up): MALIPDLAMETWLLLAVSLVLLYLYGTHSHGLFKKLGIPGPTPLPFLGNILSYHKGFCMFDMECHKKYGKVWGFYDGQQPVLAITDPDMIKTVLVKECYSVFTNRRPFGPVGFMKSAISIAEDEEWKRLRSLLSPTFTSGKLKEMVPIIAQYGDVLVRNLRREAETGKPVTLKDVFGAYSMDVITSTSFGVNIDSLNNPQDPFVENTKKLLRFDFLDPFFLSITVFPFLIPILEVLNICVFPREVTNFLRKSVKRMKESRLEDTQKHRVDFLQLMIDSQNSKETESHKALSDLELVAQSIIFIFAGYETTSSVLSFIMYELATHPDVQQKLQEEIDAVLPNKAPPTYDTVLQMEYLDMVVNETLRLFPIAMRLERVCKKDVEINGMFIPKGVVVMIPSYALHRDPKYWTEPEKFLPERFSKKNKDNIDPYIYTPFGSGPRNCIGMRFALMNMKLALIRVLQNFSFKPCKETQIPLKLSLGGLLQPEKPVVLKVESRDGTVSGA

Nc1cccc2c1C(=O)N(C1CCC(=O)NC1=O)C2=O (configuration not stated)
Potency [1]: inactive | Potency [2]: inactive | Potency [3]: inactive | Potency [4]: inactive | outcome [5]: inactive | Potency [6]: inactive | outcome [7]: inactive | Potency [8]: inactive | activity change, negative = inhibition [9]: -12.7%

CC1(C)CCC(CN2CCN(c3ccc(C(=O)NS(=O)(=O)c4ccc(NCC5CCOCC5)c([N+](=O)[O-])c4)c(Oc4cnc5[nH]ccc5c4)c3)CC2)=C(c2ccc(Cl)cc2)C1
Potency [1]: inactive | Potency [2]: inactive | Potency [3]: inactive | Potency [4]: inactive | outcome [5]: inactive | Potency [6]: inactive | outcome [7]: inactive | Potency [8]: inactive | activity change, negative = inhibition [9]: -9.23% and -30%

COc1ccc(CCN(C)CCCC(C#N)(c2ccc(OC)c(OC)c2)C(C)C)cc1OC (configuration not stated)
outcome [10]: inactive | Potency [1]: inactive | Potency [2]: inactive | Potency [3]: inactive | Potency [4]: inactive | outcome [5]: inactive | outcome [7]: inactive | Potency [8]: inactive

CO[C@H]1[C@@H](O)[C@H](N)[C@@H](O[C@H]2O[C@H]([C@H](C)N)CC[C@H]2N)[C@H](O)[C@@H]1N(C)C(=O)CN
Potency [1]: inactive | Potency [2]: inactive | Potency [3]: inactive | Potency [4]: inactive | outcome [5]: inactive | Potency [6]: inactive | outcome [7]: inactive | Potency [8]: inactive | activity change, negative = inhibition [9]: -5.5%

COc1c(OCCCN2CCOCC2)ccc2c3n(c(=NC(=O)c4cnc(N)nc4)nc12)CCN3
Potency [1]: 1500 nM (active) | Potency [2]: 298 nM (active) | Potency [3]: 1060 nM (active) | Potency [4]: 2980 nM (active) | activity change, negative = cytotoxicity [5]: 3.49% [at 11.4 µM] (inactive) | Potency [6]: 3550 nM (active) | activity change, negative = cytotoxicity [7]: -14.8% [at 11.4 µM] (inactive) | Potency [11]: 312 nM (active) | Potency [12]: 2780 nM (active)

Clc1ccc(COC(Cn2ccnc2)c2ccc(Cl)cc2Cl)c(Cl)c1 (configuration not stated)
outcome [13]: inactive | Potency [14]: > 20600 nM (inactive) | Potency [15]: inactive | Potency [16]: inactive | outcome [17]: inactive | activity change, negative = inhibition ([18]; at 57.5 µM (top of the series)): 3.93% (inactive) | max response ([18]; measured here: cell count channel max response): -9.24% | max response ([18]; measured here: lipid channel max response): -3.69% | Potency [1]: inactive | Potency [2]: inactive | Potency [3]: inactive | Potency [4]: inactive | outcome [19]: inactive | outcome [20]: inactive | Potency [21]: 49.4 µM (active) and 21.3 µM (active) | outcome [22]: inactive

CN1C2CCC1CC(OC(=O)C1CCC(C(=O)OC3CC4CCC(C3)N4C)(c3ccccc3)c3ccccc31)C2 (configuration not stated)
Potency [1]: inactive | Potency [2]: inactive | Potency [3]: inactive | Potency [4]: inactive | Potency [23]: inactive | max response [24]: -2.96% (inactive)

O=C1CCC[C@H]2[C@H]3CCCN4CCCC(=CN12)[C@@H]34
Potency [1]: inactive | Potency [2]: inactive | Potency [3]: inactive | Potency [4]: inactive | Potency [25]: inactive

Cc1ccc(C(=O)Nc2cccc(C(F)(F)F)c2)cc1Nc1nc(-c2cccnc2)nc2c1cnn2C
Potency [1]: inactive | Potency [2]: inactive | Potency [3]: inactive | Potency [4]: inactive | Potency [26]: 1410 nM (active) | Potency [8]: inactive

C[C@]12CC[C@@H]3c4ccc(O)cc4C[C@@H](CCCCCCCCCS(=O)CCCC(F)(F)C(F)(F)F)[C@H]3[C@H]1CC[C@H]2O (some centres not stated)
Potency [1]: inactive | Potency [2]: inactive | Potency [3]: inactive | Potency [4]: inactive | Potency [8]: inactive

CC(C)(C)OC(=O)CN(Cc1ccc(Cl)cc1)Cc1ccc([N+](=O)[O-])s1
Potency [1]: inactive | Potency [2]: inactive | Potency [3]: inactive | Potency [4]: inactive | Potency [8]: inactive
